# Test results taken from PubChem BioAssay (EPA / NIEHS).
# Active and inactive are the calls of the source. The calls were made as follows: active = hit-call score of the fitted dose curve at least 0.9, where 1 is the maximum; inactive = score below 0.9.
# Target: Signal transducer and activator of transcription 3 (Homo sapiens) (UniProt P40763)
# Experiment: ATG_STAT3_CIS: Attagene CIS-FACTORIAL HepG2 Assay for human Signal Transducer and Activator of Transcription 3 (STAT3) (AID 2282963)
# Settings: HepG2, Attagene cis-factorial STAT3 reporter transcription; actives raise or lower the signal
# Experimental: ATG_CIS is a cell-based, multiplexed-readout assay that uses HepG2, a human liver cell line, with measurements taken at 24 hours after chemical dosing in a 24-well plate.ATG_STAT3_CIS is one of 52 assay component(s) measured or calculated from the ATG_CIS assay. It is designed to make measurements of mRNA induction, a form of inducible reporter, as detected with fluorescence intensity signals by Reverse transcription polymerase chain reaction (RT-PCR) and Capillary electrophoresis technology.Data from the assay component ATG_STAT3_CIS was analyzed into 1 assay endpoint. This assay endpoint, ATG_STAT3_CIS, was analyzed with bidirectional fitting relative to DMSO as the negative control and baseline of activity. Using a type of inducible reporter, measures of mRNA for gain or loss-of-signal activity can be used to understand the reporter gene at the transcription factor-level as they relate to the gene STAT3. Furthermore, this assay endpoint can be referred to as a primary readout, because this assay has produced multiple assay endpoints where this one serves a reporter gene function. To generalize the intended target to other relatable targets, this assay endpoint is annotated to the dna binding intended target family, where the subfamily is stat protein.
# Human liver HepG2 cells are transiently transfected with multiple reporter transcription units (MRTUs) in 6-well plates using FuGene 6 reagent (Roche; 3 ml FuGene/1 mg DNA). The MRTU constructs are regulated by a cis-regulating element (promoter). […] A major difference between the CIS and TRANS system is that in CIS activities of endogenous TFs are measured, whereas the TRANS assay evaluates changes in activities of exogenous, chimeric NR-Gal4 proteins. […] At the end of 24 hour incubation, total RNA was isolated using TriZol reagent (Invitrogen). The isolated RNA is then reverse-transcribed using oligo(dT) primer and Mo-MLV reverse transcriptase (Invitrogen) with DNAse I (Ambion) treatment for 30 min. The one-tenth of the produced cDNA was amplified by PCR using Taq DNA polymerase (Invitrogen) and two reporter sequence-specific primers. The PCR products were fluorescently labeled by primer extension with 6-arboxyfluorescein (6-FAM) 5'-labeled reporter sequence-specific primer (2 min at 95 C, 20 s at 68 C and 10 min at 72 C) and these products were digested with 5U of HpaI (New England Biolabs) for 2h at 37 C. The fragments were purified using Qiaquick PCR columns (Qiagen), analyzed on an ABI 3130xL genetic analyzer (Applied Biosystems) with peak positions identified by using a set of X-rhodamine (ROX)-labeled MapMarker1000 molecular weight standards (BioVentures). The raw capillary electrophoresis data was processed using Attagraph software (Attagene).
# Sequence of Signal transducer and activator of transcription 3 (Homo sapiens) (P40763 whole entry, looked up): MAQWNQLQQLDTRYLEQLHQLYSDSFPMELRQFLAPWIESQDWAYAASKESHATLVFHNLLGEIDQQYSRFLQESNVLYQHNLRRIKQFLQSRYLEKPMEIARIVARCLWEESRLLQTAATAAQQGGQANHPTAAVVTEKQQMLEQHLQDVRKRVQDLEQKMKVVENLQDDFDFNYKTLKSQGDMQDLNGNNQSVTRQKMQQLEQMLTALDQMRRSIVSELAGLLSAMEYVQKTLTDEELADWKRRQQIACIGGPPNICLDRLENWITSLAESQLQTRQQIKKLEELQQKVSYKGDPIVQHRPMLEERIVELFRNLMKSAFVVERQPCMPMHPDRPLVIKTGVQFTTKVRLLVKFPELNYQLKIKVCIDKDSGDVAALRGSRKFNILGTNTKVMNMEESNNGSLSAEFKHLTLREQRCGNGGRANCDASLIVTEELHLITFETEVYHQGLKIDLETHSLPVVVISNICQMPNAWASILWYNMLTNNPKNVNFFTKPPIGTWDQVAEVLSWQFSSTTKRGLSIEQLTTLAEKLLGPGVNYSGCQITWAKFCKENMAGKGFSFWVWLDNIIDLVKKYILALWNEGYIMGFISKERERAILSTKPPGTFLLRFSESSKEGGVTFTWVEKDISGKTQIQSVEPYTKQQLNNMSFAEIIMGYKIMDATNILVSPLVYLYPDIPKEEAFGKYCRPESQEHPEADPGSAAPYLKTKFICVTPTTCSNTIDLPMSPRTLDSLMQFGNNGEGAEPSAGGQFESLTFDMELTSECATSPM
SMILES,outcome,AC50
Cc1cn([C@H]2C=C[C@@H](CO)O2)c(=O)[nH]c1=O,inactive,
CCc1cc(C2=C(C(=O)O)N(c3ccccc3C(F)(F)F)S(=O)(=O)c3ccccc32)cc2c1OCO2,inactive,
COc1ccc(OC(F)(F)F)cc1CN[C@H]1CCCN[C@H]1c1ccccc1,inactive,
CC(=O)CC(c1ccccc1)c1c(O)c2ccccc2oc1=O (stereo not given),inactive,
NC1CCCCC1,inactive,
COC(=O)[C@H]1[C@H]2C[C@@H]3c4[nH]c5cc(OC)ccc5c4CCN3C[C@H]2C[C@@H](OC(=O)c2cc(OC)c(OC)c(OC)c2)[C@@H]1OC,inactive,
c1ccc2occc2c1,inactive,
CC(=O)OCC(COC(C)=O)OC(C)=O,inactive,
Cc1ccc(C(C)(C)C)c(O)c1,inactive,
O=C(O)c1cccnc1,inactive,
CC(N)=O,inactive,
NC=O,inactive,
Cc1occc(=O)c1O,inactive,
CCCCCCC(CCCCCCCCCCC(=O)OCC(COC(C)=O)OC(C)=O)OC(C)=O (stereo not given),inactive,
C/C=C/C=C/C(=O)O,inactive,
COC(=O)CCCC(=O)OC,inactive,
O=C(N[C@@H](c1ccccc1)[C@@H]1CCCCN1)c1cccc(C(F)(F)F)c1Cl,inactive,
O=C(O)c1[nH]n(-c2ccc(S(=O)(=O)O)cc2)c(=O)c1N=Nc1ccc(S(=O)(=O)O)cc1,inactive,
Cc1cc(Cc2ccc(N)c(C)c2)ccc1N,inactive,
CC1(C)C(=O)NC(=O)N1CO,inactive,

SMILES,outcome,AC50
CCC(C)N(C)C(=O)c1cc2ccccc2c(-c2ccccc2Cl)n1 (stereo not given),inactive,
CC(C)c1cccc(C(C)C)c1NC(=O)NS(=O)(=O)c1cc(C(C)(C)O)co1,inactive,
CCCCCCCCCCCCCCCCO,inactive,
N[C@@H](Cc1c[nH]c2ccccc12)C(=O)O,inactive,
CN(C)CCCN(C)CCCN(C)C,inactive,
O=[Si]=O,inactive,
CN(C)C(=O)NC1(c2ccccc2)CCN(CCC[C@]2(c3ccc(Cl)c(Cl)c3)CCCN(C(=O)c3ccccc3)C2)CC1,,4.4 µM (active)
Nc1nc(=S)c2[nH]cnc2[nH]1,inactive,
CCCC[C@H]1CN(CC2CCOCC2)C(=O)OC12CCN(C1(C)CCN(C(=O)c3c(C)ncnc3C)CC1)CC2,inactive,
Cc1cc(SC2=C(O)C[C@@](CCc3ccc(N)cc3)(C(C)C)OC2=O)c(C(C)(C)C)cc1CO,inactive,
CCCCOC(=O)CCCCC(=O)OCCCC,inactive,
C/C=C/c1ccc(OC)cc1,inactive,
CC(C)COC(=O)CCCCC(=O)OCC(C)C,inactive,
CCCCC(CC)COP(=O)(OCC(CC)CCCC)OCC(CC)CCCC (stereo not given),inactive,
O=C(Oc1ccccc1)c1cccc(C(=O)Oc2ccccc2)c1,inactive,
CC(C)(C)c1ccccc1,inactive,
O=C1OC(c2ccc(O)cc2)(c2ccc(O)cc2)c2ccccc21,inactive,
CCc1nc(N)nc(N)c1-c1ccc(Cl)cc1,inactive,
CCCCCCCCCC[N+](C)(C)[O-],inactive,
CC(C)NCC(O)c1ccc(O)c(O)c1 (stereo not given),inactive,
